Compounds without any hit were thinned out: in the full panel of roughly 79,000, 15% have a hit. Rule as the data show it: active = growth inhibition above about 70%; inactive = the rest.
How the values were obtained:
[1] = NCI Yeast Anticancer Drug Screen. Data for the rad50 strain (AID 155);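 also: 0% = growth of vehicle-only cultures of the same strain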; settings: S. cerevisiae rad50 strain growth inhibition; at 50.0 µM; active compounds read high
Method in brief: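 Cells are treated with compound, grown, and their growth is then scored against vehicle-only cultures of the same repair-deficient yeast strain.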

[2] = NCI Yeast Anticancer Drug Screen. Data for the mec2-1 strain (AID 157); settings: S. cerevisiae mec2-1 strain, at 50.0 µM, active compounds read high
Method in brief: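 Test agents were screened against the mec2-1 yeast strain, with defined DNA repair or cell cycle alteration. Growth was scored as inhibition against vehicle-only controls.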

[3] = NCI Yeast Anticancer Drug Screen. Data for the sgs1 mgt1 strain (AID 161);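 also: 0% = growth of cultures given vehicle only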; settings: S. cerevisiae sgs1 mgt1 strain, at 50.0 µM, active compounds read high
Method in brief: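 Test agents were incubated with a DNA-repair-mutant yeast strain. Growth was then read and compared against vehicle-treated controls.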

[4] = NCI Yeast Anticancer Drug Screen. Data for the cln2 rad14 strain (AID 165);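 also: 0% = growth equal to vehicle treated cultures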; settings: S. cerevisiae cln2 rad14 strain, at 50.0 µM, active compounds read high
Method in brief: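 Growth of compound-exposed yeast (cln2 rad14 genotype) measured and expressed as inhibition relative to vehicle.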

[5] = NCI Yeast Anticancer Drug Screen. Data for the bub3 strain (AID 167); settings: S. cerevisiae bub3 mutant strain, at 50.0 µM, active compounds read high
Method in brief: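 Part of a panel of yeast mutants defective in DNA damage repair or cell cycle regulation. Each strain is grown with compound, and inhibition is calculated relative to solvent-treated cultures.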

[6] = NCI Yeast Anticancer Drug Screen. Data for the mlh1 rad18 strain (AID 175); settings: S. cerevisiae mlh1 rad18 strain growth inhibition; at 50.0 µM; active compounds read high
Method in brief: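 In this whole-cell yeast screen, a strain with altered DNA damage repair is challenged with compound, and its growth is measured against matched vehicle-treated controls.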

Measured: growth inhibition

O=c1oc(=O)c2ccccc2c2ccccc12
inactive: [1] -22.9% | [2] 6.85% | [3] -0.9% | [4] -32.1% | [5] -3.75% | [6] -5.6%

COc1ccc2c(=O)cc(-c3ccncc3)oc2c1OC
inactive: [1] 40.2% | [2] 7.8% | [3] -4.05% | [4] 2.3% | [5] -47% | [6] 31.2%

CC#CC#C/C=C1/C=CC2(CC=CO2)O1 (stereo not given)
inactive: [1] 1.55% | [2] 7.95% | [3] 9.85% | [4] 12.3% | [5] 25.3% | [6] 29.6%

CS/C(=C\c1ccc2cc(C)ccc2[n+]1C)N1CCOCC1
inactive: [1] 7.25% | [2] -3.85% | [3] -16% | [4] -2.05% | [5] -45.6% | [6] -56.5%

COC(=O)/C=C/c1cc(=O)n2c(nc3ccccc32)s1
inactive: [1] -11.1% | [2] -20.1% | [3] -13.2% | [4] -35.2% | [5] -41.5% | [6] -12.2%

CC(=O)C1CCCC(=O)/C=C/C(=O)O1 (stereo not given)
inactive: [1] 3.4% | [2] -12.8% | [3] -7% | [4] 5.8% | [5] 11.5% | [6] -18%

CCOC(=O)N1CCN(Cc2cc(=O)n3cc(C)ccc3n2)CC1
inactive: [1] -14.1% | [2] -15.5% | [3] 11.3% | [4] 16.2% | [5] 5.95% | [6] 2.2%

COC(=O)N/N=C(\C)c1sc(-c2nc(C)c(/C(C)=N/NC(=O)OC)s2)nc1C
inactive: [1] 17.9% | [2] 0.95% | [3] -27.4% | [4] -35.6% | [5] 3.05% | [6] 1.05%

CCOC(=O)C(=O)SCC(NC(=O)OCc1ccccc1)C(=O)O (stereo not given)
inactive: [1] -12.9% | [2] -4.95% | [3] 11.7% | [4] -1.95% | [5] 7.75% | [6] -12.2%

CO[C@@]12CC(=O)/C(=C(O)\C=C\c3ccccc3)C(=O)[C@]1(OC)Cc1ccccc1O2
inactive: [1] 35.1% | [2] 31.9% | [3] 33.6% | [4] 18.6% | [5] 34.2% | [6] 24.6%

O=C(Nc1ccc(C(=O)O)cc1)Nc1cccc(F)c1
inactive: [1] 14.8% | [2] 8.35% | [3] 10.2% | [4] 14.6% | [5] 22.6% | [6] 13.8%

CC1CCC(C)C(O)C1 (stereo not given)
inactive: [1] -21.9% | [2] -22.3% | [3] -19.1% | [4] 23.1% | [5] -27.8% | [6] 3.25%

COc1ccc(N2C=Nn3c(nc4sc(C)c(C)c4c3=O)C2)cc1
inactive: [1] 7% | [2] 12.9% | [3] 20.9% | [4] -12.3% | [5] 12.9% | [6] -1%

N#C/C=C\c1ccc(Cl)cc1
inactive: [1] 2.6% | [2] -4.5% | [3] -30.4% | [4] -10.8% | [5] -11.8% | [6] -3.05%

NNC(=S)N/N=C(/C(=O)Nc1cc(Cl)ccc1Cl)C1C(=O)Nc2ccccc2S1=O (stereo not given)
inactive: [1] -21.8% | [2] -32.6% | [3] -5.1% | [4] -28.6% | [5] -6.6% | [6] -0.35%

CC(=O)Nc1ccc(Cc2ccc(Cl)cc2)cc1
inactive: [1] 5.6% | [2] 0.7% | [3] 5.7% | [4] 10.8% | [5] -9.8% | [6] -2.6%

O/N=C1\CCC2CCCCC12 (stereo not given)
inactive: [1] 27.5% | [2] 14.5% | [3] 2.55% | [4] 19.1% | [5] 1.05% | [6] 24.9%

C[C@H]1CCC2C(OC(=O)[C@@H]2CN(C)C)[C@]2(C)C(=O)C=CC12O (stereo not given in full)
inactive: [1] -24.5% | [2] -31.4% | [3] -10.3% | [4] 17.4% | [5] -6.95% | [6] -36%

CC(C)=CCCc1ccc2c(c1)C(=O)c1cc3c(cc1C2=O)OCO3
inactive: [1] -13.9% | [2] 15.1% | [3] 21.1% | [4] 9.6% | [5] 10.6% | [6] -2.1%

CC(C)(C)C(=O)/C(O)=C\c1ccccc1
inactive: [1] -4.25% | [2] 6.2% | [3] -12.2% | [4] -10.7% | [5] 10.9% | [6] -1.2%

From PubChem BioAssay (NCI)
